Experimental data: PubChem BioAssay
Values without a mark were called inactive. The rule behind the calls is not given here.

Target: Pantothenate synthetase (Mycobacterium tuberculosis (strain ATCC 25618 / H37Rv)) (UniProt P9WIL5)
Experiment: Recombinant Mtb pantothenate synthetase (PanC) inhibitors, coupled enzyme, confirmatory (AID 375);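 note: 0% = full reaction with vehicle and 100% = no enzyme background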
Conditions: coupled enzyme assay; at 10 µM, stronger effect = higher value

Chain of Pantothenate synthetase (Mycobacterium tuberculosis (strain ATCC 25618 / H37Rv)) (P9WIL5 whole entry, looked up): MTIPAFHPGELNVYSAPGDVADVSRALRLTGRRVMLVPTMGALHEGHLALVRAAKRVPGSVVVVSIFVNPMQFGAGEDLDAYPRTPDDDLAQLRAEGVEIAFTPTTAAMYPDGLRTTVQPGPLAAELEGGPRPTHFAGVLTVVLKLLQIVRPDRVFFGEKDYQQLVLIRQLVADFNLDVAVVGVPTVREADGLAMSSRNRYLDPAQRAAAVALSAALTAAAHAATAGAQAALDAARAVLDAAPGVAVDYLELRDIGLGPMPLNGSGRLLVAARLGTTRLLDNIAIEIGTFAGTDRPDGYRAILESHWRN

Structure (SMILES)	inhibition [%]
O=C(COC(=O)c1cc(S(=O)(=O)N2CCOCC2)cs1)c1ccccc1	0
CCCN(CCC)S(=O)(=O)c1ccc(C(=O)Nc2nnc(-c3cccc(OC)c3)o2)cc1	6
CN(C(=O)c1ccc(S(=O)(=O)NC2CCCC2)cc1)C1CCCCC1	5
COc1ccc(Nc2nc(OC)nc(N3CCN(c4ccc(OC)cc4)CC3)n2)cc1	1
COC(=O)c1cc(-c2ccccc2)sc1NC(=O)c1cc(C)on1	0
N#CC(C(=O)C1CCCCC1)c1nc2ccccc2[nH]1 (stereo not drawn)	0
CCCCCCn1c(CN2CCCC(C)C2)nc2c1c(=O)n(C)c(=O)n2C (stereo not drawn)	6
c1cc(C(c2nnnn2C2CCCC2)N2CCOCC2)ccn1 (stereo not drawn)	4
